Most compounds without a hit are left out; they make up all but 21% or so of the library.
Pf growth 96h = P. falciparum growth inhibition at 96 hour, primary screen for plastid delayed-death inhibitors. P. falciparum luciferase reporter growth, 96 h. Potency, µM (doses to about 28.7 µM), for inactives: at the highest dose activity change, negative = inhibition, actives largely listed as inhibitors. 320,000 compounds, 6.9% hits. AID 504834; note: potency is the fitted concentration of half-maximal effect; % is set by controls: 0 for no effect and ±100 for the full control effect
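Delayed-death screen, second-generation endpoint: infected erythrocytes, 2% hematocrit, 0.05% parasitemia final; 96 hours at 37 C, 5% CO2; luciferase detection reagent; luminescence decrease equals reduced growth.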
Pf growth 48h = P. falciparum growth inhibition at 48 hours (one generation); P. falciparum luciferase growth in erythrocytes, 48 h; Potency, µM (top dose mostly 28.7 µM), without a hit: top-dose activity change, negative = inhibition, hits mostly inhibitors; 310,000 compounds, 5.9% hits; note: potency is the fitted concentration of half-maximal effect; % is set by controls: 0 for no effect and ±100 for the full control effect
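Compounds are pin-transferred into medium, infected erythrocytes (2% hematocrit, 0.1% parasitemia final) are added, and plates sit one parasite generation at 37 C in 5% CO2. Detection reagent is then added and luminescence measured.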
HCV inh = blocks hepatitis C virus; Huh7.5.1 HCVcc-Cre infection, luciferase reporter, 44 h; Potency, µM (series often up to 41.8 µM), without a hit: at the highest dose activity change, negative = inhibition, usual class: inhibitors; 340,000 compounds, 3.4% hits; note: potency is the fitted concentration of half-maximal effect; % is set by controls: 0 for no effect and ±100 for the full control effect
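1,000 cells/well; 4 h culture; + compound; + HCVcc-Cre (~0.5 moi); 44 h; luciferase substrate, RT 15 min; read 15 sec.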
CHX counter = counter-screen for Shiga toxin inhibitors: cycloheximide protein synthesis inhibition; max response, %; 300,000 compounds, 12% hits; AID 2314; cell reporter, cycloheximide protein synthesis inhibition counterscreen; in the data active = max response mostly above about 13%, no sharp cut-off; inactive = mostly below about 14%; note: read at 38.3 µM for the half of the compounds with a filed dose; 0% is about no effect
Shiga inhibitor = inhibitors of Shiga toxin in Vero cells | Vero cells, Shiga toxin protein synthesis inhibition reporter | AID 2315 | 290,000 compounds, 9.2% hits | inhibition, % at 38.7 µM; in the data active = inhibition mostly above about 28%, no sharp cut-off; inactive = mostly below about 43%; note: 0% is about no effect
HCMV inh = human cytomegalovirus inhibition. activity change, negative = inhibition, % at 57.5 µM. HFF cells, HCMV-luciferase reporter, 72 h; hits give low values. 410,000 compounds, 4.5% hits; in the data active = activity change below about -60%; inconclusive = no clear call, values can overlap the other calls; inactive = above about -39%; note: % is set by controls: 0 for no effect and ±100 for the full control effect
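Two-dose cell screen: HFF monolayers treated with compounds and infected with luciferase-expressing HCMV at 1 PFU/cell, 72 h at 37C, then lysed for luciferase measurement.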
Starred values were filed as active, the others as inactive; ? = inconclusive; · = no result shown; [ ] = dose if it differs, or a comment. Unless noted, calls come from the whole dose curve; as a rule, active = well fitted inhibition curve with a large enough effect; inconclusive = small, poorly fitted or top-dose-only effect, or another doubt; inactive = no such curve, though single readings can be large or run the other way.

SMILES	Pf growth 96h	Pf growth 48h	HCV inh	CHX counter	Shiga inhibitor	HCMV inh
COc1ccccc1NC(=O)C(Cc1ccccc1)NS(=O)(=O)c1cccc2nsnc12 (stereo not drawn)	·	·	·	·	·	-15.2
CC(=O)c1ccc(NC(=S)NCCCN2CCOCC2)cc1	58.3%	-18.6%	5.9%	2.8	16.6	-38.1
COc1ccc(C(C)=O)c(Oc2ccc(S(=O)(=O)N3CCOCC3)cn2)c1	?	8.28µM*	-1.2%	·	·	23.7
Cc1cccc(C)c1NC(=O)C1c2ccccc2OCC(=O)N1CCc1c[nH]c2ccccc12 (stereo not drawn)	·	·	·	·	·	17.1
CCN1C[C@@H]2[C@@H]3C(=O)N(C)C(=O)[C@@H]3[C@](C)(C1=O)N2C(=O)c1ccc(Br)cc1	·	·	18.2%	·	·	0.5
COc1cc(NC(=O)c2cc([N+](=O)[O-])ccc2NC(=O)CNC2CCCCC2)cc(OC)c1	11.7%	0.828µM*	?	0.3	7.5	15.3
CC(=O)c1ccc(N2CCN(S(=O)(=O)c3ccc4c(c3)NC(=O)CC(=O)N4)CC2)cc1	?	27.4%	-19.3%	23.7*	54.6*	23.5
Cc1ccc(-c2nnc(N3CCC(C)CC3)c3ccccc23)cc1C	?	13.1µM*	?	0.7	-10.2	-27.4
CCOc1ccc(NC(=S)Nc2cccc3ccccc23)cc1	11.3%	?	-5.9%	72.1*	88.8*	-20.5
COC(=O)c1ccccc1NC(=O)c1cc([N+](=O)[O-])nn1Cc1ccccc1	0.657µM*	-3.9%	7.4%	-1.1	-10.8	-5.4
Cc1cccc(N2CCN(C(=O)c3ccc4c(c3)N(Cc3cccc(Cl)c3)C(=O)c3ccccc3S4(=O)=O)CC2)c1C	·	·	·	·	·	-34.8
O=[N+]([O-])c1nc2ccccc2[nH]1	·	·	-1.1%	·	·	32.3
O=C(NC1=NCCS1)c1ccncc1	-17.0%	9.9%	5.3%	-1.9	8.1	5.8
CC(C)(C)n1nc2c(c1NC(=O)c1ccc(Cl)c([N+](=O)[O-])c1)CS(=O)(=O)C2	?	?	8.8%	-3.9	-8.1	-28.4
COc1ccc2c(c1OC)C(=O)OC2C/C(=N\NC(N)=O)c1ccccc1 (stereo not drawn)	13.1%	11.7%	15.8%	5.5	22.6	-70.0*
C=CCN(CC(=O)Nc1cccnc1)S(=O)(=O)c1ccc(Cl)cc1	·	·	2.2%	·	·	-22.3
CC(C)(C)c1ccc(C(=O)Nc2nnc(C3=COCCO3)o2)cc1	9.28µM*	14.7µM*	14.5%	-1.2	-1.7	-7.7
O=S1(=O)CCN(CCc2ccccc2)CC1	·	·	·	·	·	-23.4
CCNc1nc(NC(C)CC)nc(Oc2ccc(=O)[nH]n2)n1 (stereo not drawn)	·	8.2%	1.9%	1.1	-15.8	249.4
COc1cccc([C@@H]2Oc3ccc(OC)cc3C(=O)[C@H]2OC(=O)N[C@H](C)C2CCCCC2)c1	-20.2%	?	2.3%[8.37 µM]	11.0	8.9	·
Cc1ccc(Cl)cc1N1CCN(C(=O)c2c(C)oc3ncnc(N4CCCCC4)c23)CC1	·	·	·	·	·	-5.6
O=C(NNC(=O)c1cc2ccccc2o1)c1ccc(F)cc1	73.2%	53.9%	4.7%	·	·	15.3
Cc1nc(C(=O)NCc2ccccc2)sc1C1(C)CC(c2ccccc2)=NO1 (stereo not drawn)	?	?	13.2%[8.37 µM]	5.0	-1.7	-21.6
CCN(CC)S(=O)(=O)c1cccc(C(=O)N[C@H](C(=O)OCC(N)=O)C(C)C)c1	·	-0.8%	6.2%	-1.8	-13.2	20.7
O=C(CNC(=O)c1ccccc1Br)Nc1cccc(S(=O)(=O)Nc2ccccc2Cl)c1	·	·	2.9%	·	·	0.0
SMILES	Pf growth 96h	Pf growth 48h	HCV inh	CHX counter	Shiga inhibitor	HCMV inh
CCN1c2ccccc2-c2nc3ccccc3n2C1c1ccncc1 (stereo not drawn)	10.4µM*	5.22µM*	-5.7%	-7.0	-14.4	-34.2
COc1ccc2c(c1)C(=O)[C@H](O)[C@@H](c1ccc(OC)c(Br)c1)O2	2.08µM*	3.7µM*	0.3%[8.37 µM]	18.7*	53.6	-37.4
CC(=O)OC1CCC2(C)C3CCC4(C)C(C(C)=O)CCC4C3CC3OC32C1 (stereo not drawn)	·	·	6.7%	·	·	-61.1*
Cc1ccc(NC(=O)Nc2ccc(F)cc2)cc1Cl	?	?	-29.9%	32.2*	78.3*	21.8
O=C1c2ccccc2C(=O)c2c1ncn2-c1ccccc1	56.5%	4.65µM*	?	-1.2	-7.1	-67.6*
CC(C)Oc1ccc(/C(O)=C2/C(=O)C(=O)N(Cc3cccnc3)C2c2ccco2)cc1 (stereo not drawn)	97.5%	9.4%	?	62.0*	72.4*	18.2
CN(C(=O)CCn1c(=S)oc2ccccc21)c1ccc(F)cc1	?	-2.2%	7.6%	1.9	-5.7	-88.7*
Cc1c(Cl)c(C(F)(F)F)nn1CC(=O)NCc1ccco1	?	8.8%	1.9%	34.9	21.0	-25.3
Cc1ccc(N/C=C/C(=O)c2cccs2)cc1	?	333.3%	-1.6%	24.1	17.0	13.4
COc1ccc(Cn2c(-c3ccccc3)nc3c(c(=O)c4ccccc4n3C)c2=O)cc1	11.7µM*	-14.8%	-6.2%	-2.7	-2.7	-7.6
CCN(CC)CCNC(=O)c1ccc(NC(=O)c2ccc(C(=O)c3ccccc3)cc2)cc1	10.4µM*	5.86µM*	?	·	·	·
Clc1ccc(-n2c(SCc3nc4ccccc4[nH]3)nnc2-c2ccncc2)cc1	46.2%	22.4%	·	-1.7	15.9	-19.3
Oc1ccc(Br)c(CN2CCN(c3ncc(Cc4ccccc4)cn3)CC2)c1	·	·	·	·	·	-14.2
CCCCN(C)C(=O)CNC(=O)c1nn(-c2ccc(OC)cc2OC)c(=O)c2ccccc12	?	?	9.0%	2.2	-3.0	-15.2
COc1cc(NC(=O)c2cc([N+](=O)[O-])ccc2NC(=O)CNC2CCCCC2C)cc(OC)c1 (stereo not drawn)	35.7%	0.415µM*	6.31µM*	-3.1	-4.7	-3.1
CN(Cc1ccccc1)S(=O)(=O)c1cc(Br)cc2c1N(C(=O)C1CC1)CC2	·	·	·	·	·	-70.6*
CCCn1c(=O)c2sccc2n2c(CCCC(=O)N3CCN(c4ccccc4)CC3)nnc12	·	·	·	·	·	0.5
CCOc1cccc2cc(C(=O)N3CC(C)OC(C)C3)c(=O)oc12 (stereo not drawn)	6.57µM*	5.4%	14.0%	-2.2	-9.7	21.0
Fc1c(F)c(F)c(CSc2nc3ccccc3[nH]2)c(F)c1F	32.0%	?	?	25.2*	71.1*	-6.8
COc1cccc(-c2ccc3nccn3c2)c1	·	·	·	·	·	-17.8
COC(=O)C1=C(C)NC(=O)/C1=C\c1ccc2c(c1)OCO2	?	?	4.2%	34.3*	14.0	-33.2
COc1ccc(S(=O)(=O)NC2CCCC2)cc1Br	·	2.7%	8.8%	-2.6	-8.3	3.4
Cc1ccc(Cn2cccc(-c3nc4ccccc4s3)c2=O)cc1	76.6%	32.5%	?	43.4*	70.3*	64.5

Screening results from PubChem.
